From PubChem BioAssay AID1347075 (National Center for Advancing Translational Sciences (NCATS), 2019)
Hit rate of the full screen: of about 400,000 compounds, about 5,500 (1.4%) were called active. Roughly 9% stayed inconclusive and do not appear here. What follows is part of a selection rich in actives, with near analogues and random picks from the rest. Unmarked numbers belong to inactive results. The call rests on the fitted dose curve; in most records, active means well fitted cell-killing curve with a large enough effect; inconclusive means small, poorly fitted or top-dose-only effect, or effect the other way; inactive means flat fitted curve, though single readings scatter.

experiment: qHTS assay for MDR1-selective chemotherapeutics: Primary screen using the parental adenocarcinoma cell KB-3-1; settings: KB-3-1 viability, CellTiter-Glo ATP luminescence, 72 h; series mostly up to 46.1 µM; activity change, negative = cytotoxic: at the top concentration; further: nearly all actives have a fitted effect of over 60% in size
How it was run: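 KB-3-1 cells, DMEM (no phenol red) + 10% FBS; compound by pin transfer, 72 h, 37 °C. Readout: CellTiter-Glo luminescence after 10 min. Data normalized, curve-fitted.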
On the % scale 0 is the no-effect control and ±100 the full control effect; potency means the concentration at half of the fitted maximal effect.

Structure (SMILES) | activity change, negative = cytotoxic | Potency
CC(=O)c1c(C)[nH]c(C(=O)COc2ccc3c(C)cc(=O)oc3c2)c1C | – | 14.6 µM (active)
COc1cccc(NC(=O)Cn2c(=O)cc(C)c3c(C)nn(-c4cccc(F)c4)c32)c1 | 4.05% | –
COc1cc(C(O)c2nc(-c3cccc(C(=O)O)c3)cs2)ccc1F (stereo not given) | 0% | –
O=S(=O)(NC1CC1)c1ccc(Cl)cc1 | -3.47% | –
OCc1cnc(SCc2ccc(F)cc2)n1Cc1ccc(F)cc1 | -6.67% | –
O=S1(=O)CCOC[C@H](CC2CCCCC2)N1Cc1ccc(F)cc1 | – | 16.4 µM (active)
CNC(=O)CN1C(=O)c2cccnc2Sc2ccccc21 | 2.16% | –
COC(=O)c1cc(OCC(=O)NC2CCCc3ccccc32)cc(C(=O)OC)c1 (stereo not given) | 5.25% | –
Nc1c(C(=O)NCc2ccccc2)nnn1Cc1cccc(Cl)c1 | – | 20.6 µM (active)
N#Cc1ccc(-c2cccs2)nc1SCc1ccc(Br)cc1 | 2.25% | –
Clc1ccc(C[n+]2cc(-c3ccccc3)n3c2CCC3)cc1 | – | 7.31 µM (active)
Cc1ccc(CN2CCCn3nc(C(=O)NCc4ccccc4Cl)cc3C2=O)cc1 | -19.7% | –
CCOc1ccc(NC(=O)c2cn(C3CCCCC3)c(=O)c3c2c2ccccc2n3C)cc1 | -1.1% | –
Cc1cccc(N(C)C(=O)c2cc3c(=O)[nH]c4ccc(C)cc4c3s2)c1 | – | 7.31 µM (active)
O=C(CSc1nnc(CNC(=O)c2ccccc2)n1-c1ccc(F)cc1)Nc1ccccc1F | 0.161% | –
C/C(=N/NC(=O)CCc1ccccc1)c1ccco1 | 19.7% | –
Cc1nc2c(c(C)nn2-c2ccccc2)c(C)c1CCC(=O)NCCc1ccc(Cl)cc1 | 4.93% | –
CSc1nc(Nc2ccc(F)cc2)cc(-c2ccccc2)n1 | 5.28% | –
CCS(=O)(=O)N1CCc2cc(C(=O)N3CCN(c4ccccc4OC)CC3)ccc21 | – | 14.6 µM (active)
Cc1ccc(C)c(S(=O)(=O)n2nc(C)c(S(=O)(=O)N3CCC(C)CC3)c2C)c1 | -3.25% | –
CCCC(=O)Nc1cccc(NC(=S)NC(=O)C(C)Oc2ccc(Cl)cc2Cl)c1 (stereo not given) | 2.78% | –
Cc1ccccc1CCNC(=O)C1CCN(c2nc3ccccc3nc2C(F)(F)F)CC1 | -10.5% | –
COc1cc(C=C(OC(C)=O)c2ccc3c(c2)OCO3)cc(OC)c1OC | 3.24% | –
Cc1ccc(-c2noc(CSc3nnc(-c4ccc(Cl)cc4)n3C)n2)cc1 | -14.8% | –
CCOc1ccc(NC(=O)Cn2c(=O)n(CCCC(=O)NCc3ccc4c(c3)OCO4)c(=O)c3ccccc32)cc1 | 0.92% | –

Structure (SMILES) | activity change, negative = cytotoxic | Potency
CCCCOc1ccc(C(=O)Nc2cccc(-c3nc4ccccc4o3)c2C)cc1 | 2.3% | –
Cc1ccc2nc(-c3ccco3)c(Cc3cccc(Cl)c3)n2c1 | -2.85% | –
COc1ccccc1CNC(=O)c1ccc(NC(=O)N2CC(C)Sc3ccccc32)cc1 (stereo not given) | 2.43% | –
O=C(Nc1ccc2ccccc2c1)Nc1nnc(-c2ccc(O)cc2)s1 | – | inactive
Cc1nn(-c2ccccc2)c(C)c1NC(=O)CCl | – | 14.6 µM (active)
O=S(=O)(Nc1ccc2nc(-c3cccc(Cl)c3)oc2c1)c1ccccc1 | 0.847% | –
COc1cccc2cc(-c3nc(Cl)c4c5c(sc4n3)CC(C)CC5)c(=O)oc12 (stereo not given) | 0.732% | –
COc1ccccc1CCNS(=O)(=O)c1cn(C)nc1C | -4.69% | –
COc1cccc(OC)c1C(=O)N1CCN(Cc2ccccc2F)CC1 | -19.9% | –
Cc1cccc(N2CCN(c3ccc(C(=O)O)cc3NC(=O)c3ccccc3F)CC2C)c1 (stereo not given) | 7.44% | –
COc1ccc(Cc2nc3ccc(C(=O)NCc4ccccc4Cl)cc3o2)cc1 | -13.2% | –
O=C(OC/C=C/CSc1nnc(-c2cccc3ccccc23)o1)c1ccc(F)cc1 | 19.6% | –
Cc1cccc(Cn2c(SCc3ccc(C(=O)N4CCC(C)CC4)cc3)nc3ccncc32)c1 | – | 23.1 µM (active)
c1ccc(CNCc2ccc(CNCc3ccccc3)cc2)cc1 | 1.49% | –
CC(=NNC(=O)c1ccc2nc[nH]c2c1)c1ccc(Br)cc1 | -11.4% | –
CNc1cncc(-c2cccc(C(=O)N3CCOCC3)c2)n1 | 0% | –
O=C(NCc1ccccc1Cl)C1=Cc2cc(Br)ccc2OC1 | -0.821% | –
CC(C)C(=O)Nc1cccc(NC(=S)NC(=O)C(c2ccccc2)c2ccccc2)c1 | – | 20.6 µM (active)
COc1ccc(CNC(=O)C2=Cc3cccc(OC)c3OC2)cc1OC | 12.4% | –
CN(C)C(=O)c1coc2nc3ccccc3nc12 | -3.25% | –
CCCCOC(=O)CSc1ncnc2sc3c(c12)CCC(C)C3 (stereo not given) | -2.69% | –
Cc1cccc(Nc2nc(C)nc(N)c2S(=O)(=O)c2ccccc2)c1 | 3.43% | –
CC(C)(O)c1ccccc1CC[C@H](SCC1(CC(=O)O)CC1)c1cccc(/C=C/c2ccc3ccc(Cl)cc3n2)c1 | 7.37% | –
CC1=C(C(=O)OCc2ccc(C)cc2)C(c2c(Cl)cccc2Cl)CC(=O)N1 (stereo not given) | 1.29% | –
O=C(NC1=CC(=O)c2ccccc2C1=O)c1ccccc1 | – | 16.4 µM (active)
